HSV replic up: increases HSV replication in cells; HSV replication augmentation in cells, fold increase; maximum fold increase; 0.005% of 220,000 active; AID 1956; in the data active = maximum fold increase above about 1.5; tested in PC3 cells
PGE2 EP2 inh: blocks the human prostaglandin E2 receptor EP2; P43116; C6 glioma cells expressing human EP2, cAMP TR-FRET; cells stimulated with saturating PGE2; inhibition, % at 25 µM; 0.52% of 260,000 active;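 active = percent inhibition above 40 after rounding to a whole number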;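 note: rat C6 glioma host cells with rolipram phosphodiesterase inhibitor present; the protocol text gives 20 µM as final concentration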
EP2 modulator: EP2 receptor (human) modulation. EP2-expressing cells, cAMP HTRF FRET, PGE2 co-stimulation. AID 940. induction, % at 25 µM. P43116. 0.83% of 260,000 active;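 active = compounds whose cAMP rise, as percent of the full-agonist control response, exceeds 60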;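 note: rat C6 glioma line stably carrying human EP2 under a CMV promoter; the protocol text gives 20 µM as final concentration; 100% = response of wells given 1 µM PGE2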
p47phox inh: blocks human p47phox regulatory protein of NADPH oxidases; p47phox/p22phox peptide binding, fluorescence polarization, 2 h; P14598; inhibition, % at 24.7 µM; 0.53% of 220,000 active;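 active = inhibition above about 30%, limit read from the data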;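 note: 0% = p47phox with labelled peptide and 100% = labelled peptide alone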
Wee1 stabilizer: inhibitors of human Wee1 degradation. HeLa Luc-Wee1K328M stability, luciferase luminescence; 100% = proteasome inhibitor MG132 effect. reporter increase, % at 5 µM. 1.2% of 220,000 active. AID 1321;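 active = activation above the mean of all tested compounds plus 3 SD, set per screening run, cut at about 8.8% in these data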;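 note: cells exposed to compound for 20 h before luminescence read; 0% = DMSO alone and 100% = MG132 at 30 µM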
Furin inh: inhibitors of human furin. purified furin, fluorogenic substrate cleavage. inhibition, % at 20 µM or 30 µM. 0.061% of 220,000 active. AID 463115; in the data active = inhibition above about 25%
Target sequence (P09958 108-714 limits assumed): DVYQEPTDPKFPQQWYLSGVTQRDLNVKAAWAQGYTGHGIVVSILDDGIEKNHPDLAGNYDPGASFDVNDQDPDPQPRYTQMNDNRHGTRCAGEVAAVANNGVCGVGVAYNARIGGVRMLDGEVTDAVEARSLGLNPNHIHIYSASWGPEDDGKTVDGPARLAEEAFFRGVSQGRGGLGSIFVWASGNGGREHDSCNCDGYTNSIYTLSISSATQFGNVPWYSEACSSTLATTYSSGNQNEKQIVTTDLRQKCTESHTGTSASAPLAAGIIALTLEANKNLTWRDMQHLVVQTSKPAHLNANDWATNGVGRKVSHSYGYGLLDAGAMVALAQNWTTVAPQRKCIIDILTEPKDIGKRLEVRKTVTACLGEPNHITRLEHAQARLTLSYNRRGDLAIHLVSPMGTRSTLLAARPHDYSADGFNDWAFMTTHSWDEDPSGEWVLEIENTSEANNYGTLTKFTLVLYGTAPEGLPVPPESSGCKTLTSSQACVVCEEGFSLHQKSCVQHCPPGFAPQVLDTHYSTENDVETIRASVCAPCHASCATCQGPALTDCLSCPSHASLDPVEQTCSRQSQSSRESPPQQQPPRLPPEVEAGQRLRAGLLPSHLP
Wee1 degr conf: human Wee1 degradation inhibition, confirmation; HeLa Luc-Wee1K328M degradation, luminescence; vehicle 0%, proteasome-blocked wells 100%; AID 1410; shares compounds with Wee1 stabilizer; activation, % at 5 µM; 4% of 1,100 active; in the data active = activation above about 8.9%
An asterisk follows results filed as active; i = inactive; nt = no result shown. This is a sample that favours compounds with a hit; in the whole collection about 2.8% have one here.

SMILES | HSV replic up | PGE2 EP2 inh | EP2 modulator | p47phox inh | Wee1 stabilizer | Furin inh | Wee1 degr conf
COc1ccc(CNCCNC(=O)c2cccs2)c(OC)c1OC | i | 5 | -26 | -3 | 12* | -21 | -1
O=C(NCc1csc(-c2ccccc2)n1)c1cc(F)cc2c1OCOC2 | i | 5 | -17 | -11 | 15* | -16 | 0
CCNC(=O)NC(=O)COc1ccccc1C#N | i | 8 | -26 | -52 | 4 | -26 | nt
Cc1ccc(-n2c(SCC(=O)N3CCCCC3)nnc2-c2ccncc2)cc1 | nt | 11 | 1 | nt | nt | nt | nt
O=C1C=CC(O)(c2cc(=O)c3c(O)cc(O)cc3o2)C=C1 | i | 10 | 7 | -5 | 41* | -17 | 69*
O=c1[nH]c(N2CCOCC2)nc2c1CN(Cc1nnnn1CCc1ccccc1)CC2 | nt | 9 | -10 | nt | nt | nt | nt
CCn1cc(C(=O)OCC(=O)c2ccccc2)c(=O)c2ccc(C)nc21 | i | 7 | 22 | -7 | 12* | -18 | -1
COc1ccc(NC(=O)c2ccc(Cn3cc(Cl)cn3)cc2)cc1 | i | 13 | -52 | 11 | -1 | -30 | nt
S=c1[nH]nc(-c2ccncc2)n1/N=C/C=C/c1ccco1 | i | 6 | -10 | -1 | -2 | 6 | nt
C(=C\c1ccccc1)/CN1CCN(C(c2ccccc2)c2ccccc2)CC1 | i | 16 | 25 | -1 | 2 | 5 | nt
COc1cc(C2=NOC(C(=O)NCc3cccs3)C2)cc(OC)c1OC (centres undefined) | i | 6 | -5 | 10 | 11* | -18 | 15*
CC(C)CN(C(=O)COC(=O)CNC(=O)c1ccccc1F)C1CCS(=O)(=O)C1 (centres undefined) | i | 4 | 14 | -6 | -3 | -27 | nt
COc1ccc(Nc2nc(S(=O)(=O)c3ccc(C)cc3)c(Cl)s2)cc1 | i | 4 | -5 | -3 | 11* | -13 | 2
O=CN1CCN(C(=O)c2ccc(-c3nc4ccccc4s3)s2)CC1 | i | 6 | -77 | -8 | 17* | 8 | 2
COc1ccccc1-c1nnc(SCC(=O)N2CCOCC2)o1 | i | 9 | 20 | -5 | 11* | -6 | 3
O=C(C1CC1)N1CCN(c2nc(-c3ccc(Cl)cc3)cs2)CC1 | nt | 5 | -23 | nt | nt | nt | nt
CCN1CCN(c2ccc([N+](=O)[O-])cc2S(=O)(=O)N2CCOCC2)CC1 | i | 7 | -6 | -7 | 11* | -28 | 4
C=CCn1c(C(C)NC(=O)c2ccccc2Cl)n[nH]c1=S (centres undefined) | nt | 5 | 17 | nt | nt | nt | nt
CCOC(=O)c1c(-c2ccccc2)csc1NC(=O)CSc1nnc(C)s1 | i | 5 | 34 | 4 | 12* | -10 | -1
COc1ccc(CCNC(=O)c2cnn3c2NC(c2ccc(C)cc2)CC3C(F)F)cc1OC (centres undefined) | nt | 20 | -9 | nt | nt | nt | nt
COc1ccc([C@@H]2C[C@H](C(=O)NCc3cccnc3)N(C)S(=O)(=O)N2)cc1OC | nt | nt | -31 | nt | nt | nt | nt
COc1ccc(S(=O)(=O)N2CCC(c3nc4ccc(C)cc4[nH]3)CC2)cc1 | nt | 17 | -67 | nt | nt | nt | nt
CCCn1ncc(CN2CCN(Cc3ccc(C)o3)C(CCO)C2)c1C (centres undefined) | i | 5 | 6 | 0 | 11* | -17 | 2
CC[C@@H](Cn1nc(-c2cccs2)ccc1=O)NC(=O)CCn1c(=O)oc2ccccc21 | nt | 4 | 14 | nt | nt | nt | nt
COc1cc(/C=N/Nc2nc(=O)[nH]nc2C)ccc1O | i | 8 | 8 | -9 | 17* | -4 | -3
SMILES | HSV replic up | PGE2 EP2 inh | EP2 modulator | p47phox inh | Wee1 stabilizer | Furin inh | Wee1 degr conf
O=C(O)/C=C/c1cnn(-c2ccccc2)c1 | i | 8 | 16 | -14 | 15* | -8 | -5
Cc1ccc(C2=NN(S(C)(=O)=O)C(c3cccs3)C2)cc1 (centres undefined) | i | 18 | -17 | -68 | 11* | -11 | 6
COc1cc(OC)c(NC(=O)/C=C/C(=O)O)cc1Cl | i | 7 | 0 | -1 | 12* | -7 | 0
COc1ccccc1NC(=O)N1CCCC(c2nc(-c3ccc(N(C)C)cc3)no2)C1 (centres undefined) | nt | 24 | -18 | nt | nt | nt | nt
COc1ccc2nc(Nc3nc(C)c(C(C)=O)s3)sc2c1 | i | 12 | -21 | -6 | 12* | -27 | 5
CS(=O)CCNC(=O)c1cc2c(Cl)cccc2[nH]1 (centres undefined) | nt | 6 | -22 | nt | nt | nt | nt
CC(C)N1CCCC(CNC(=O)Cn2nc(C(F)(F)F)c3c2CCCC3)C1 (centres undefined) | nt | 6 | -23 | nt | nt | nt | nt
N#Cc1ccccc1OCC(=O)NC(=O)NCc1ccccc1 | i | 2 | -15 | 14 | 15* | -10 | -2
COc1ccccc1-n1cnnc1SCC(=O)Nc1nc(C)c(Cl)cc1Cl | i | 6 | 2 | -16 | 13* | -15 | 3
N#CCn1c2ccccc2c2nc3ccccc3nc21 | i | 12 | 20 | -28 | -3 | -23 | nt
C=CCNC(=O)CN1CCC(O)(c2ccccn2)CC1 | nt | nt | -18 | nt | nt | nt | nt
Cc1sc2nc(C3CC3)n3c(=O)n(CC(=O)N4CCCC4)nc3c2c1C | nt | nt | -15 | nt | nt | nt | nt
O=C(Cc1ccc(Cl)cc1)Nc1ccc(S(=O)(=O)Nc2cnc3ccccc3n2)cc1 | i | 6 | -14 | -15 | 12* | -3 | 1
COC(=O)c1ccc(S(=O)(=O)N(CCCO)Cc2cc3cc4c(cc3[nH]c2=O)OCCO4)cc1 | nt | 16 | 8 | nt | nt | nt | nt
Cc1ccc(-c2c(C)sc3ncn(CC(=O)N4CCCC4)c(=O)c23)cc1C | nt | 10 | 11 | nt | nt | nt | nt
CCN1CCN(c2ncnc3sc4c(c23)CCC4)CC1 | nt | 13 | -28 | nt | nt | nt | nt
O=C(N/N=C/c1ccc(Cl)cc1)c1cc2c(s1)-c1ccccc1CC2 | i | 13 | 8 | -11 | 26* | -25 | 6
Cc1cccc2cc(CN(C(=O)c3ccc(F)cc3)C3CCCC3)c(=O)[nH]c12 | nt | 6 | 9 | nt | nt | nt | nt
COc1ccc(NC(=O)c2cccs2)cc1 | i | 15 | -23 | 3 | -1 | -11 | nt
COc1ccc2[nH]cc(CCNC(C)=O)c2c1 | i | 22 | 8 | nt | nt | nt | nt
CCOC(=O)N1CCN(C(=O)CSc2nc3ccccc3c(=O)n2-c2ccccc2)CC1 | i | 6 | -12 | -4 | 11* | -9 | 4
O=C(CCn1ncc2ccccc21)N1CCC(c2ccnc3nc(C(F)(F)F)nn23)CC1 | nt | nt | -26 | nt | nt | nt | nt
CCn1c2cc(C)oc2c2cnn(CC(=O)N3CCCCC3C)c(=O)c21 (centres undefined) | nt | nt | -17 | nt | nt | nt | nt
COC(=O)[C@H]1CN(C(=O)CCc2cc(OC)no2)C[C@@H]1c1ccc(F)cc1 | nt | 11 | 14 | nt | nt | nt | nt
CC(=O)c1ccc(NC(=O)CSc2nnc(Cn3cnc4ccccc43)o2)cc1 | i | 5 | -19 | -3 | 16* | -26 | 2

Screens deposited in PubChem BioAssay by several laboratories.
